# Results as given in article PMC5540273 (PLoS ONE, 2017).
# “And” between values parts separate entries of the source, which are not always exact repeats. Equal values may be shown once. Read-outs that look alike come from different tables or passages of the source.
# Assays:
# [1] = system: MYLK4; details: concentration: 1 μM, replicates: in singlicate, n = 1
# [2] = system: MYLK; details: concentration: 1 μM, replicates: in singlicate, n = 1
# [3] = system: MYO3A; details: concentration: 1 μM, replicates: in singlicate, n = 1
# [4] = system: MYO3B; details: concentration: 1 μM, replicates: in singlicate; n = 1
# [5] = system: T1, NDR1; details: concentration: 1 μM, replicates: in singlicate, n = 1
# T1 construct: gene STK38
# [6] = system: NDR2; details: concentration: 1 μM, replicates: in singlicate, n = 1
# [7] = system: NEK10; details: concentration: 1 μM, replicates: in singlicate; n = 1
# [8] = system: NEK11; details: concentration: 1 μM, replicates: in singlicate, n = 1
# [9] = system: NEK1; details: concentration: 1 μM, replicates: in singlicate; n = 1
# [10] = system: NEK2; details: concentration: 1 μM, replicates: in singlicate, n = 1
# [11] = system: NEK3; details: concentration: 1 μM, replicates: in singlicate, n = 1
# [12] = system: NEK4; details: concentration: 1 μM, replicates: in singlicate, n = 1
# [13] = system: NEK5; details: concentration: 1 μM, replicates: in singlicate, n = 1
# [14] = system: NEK6; details: concentration: 1 μM, replicates: in singlicate, n = 1
# [15] = system: NEK7; details: concentration: 1 μM, replicates: in singlicate; n = 1
# [16] = system: NEK9; details: concentration: 1 μM, replicates: in singlicate, n = 1
# [17] = system: T2, NIK; details: concentration: 1 μM, replicates: in singlicate, n = 1
# T2 construct: gene MAP3K14
# [18] = system: T3, NIM1; details: concentration: 1 μM, replicates: in singlicate; n = 1
# T3 construct: gene MGC42105
# [19] = system: NLK; details: concentration: 1 μM, replicates: in singlicate, n = 1
# [20] = system: T4, OSR1; details: concentration: 1 μM, replicates: in singlicate, n = 1
# T4 construct: gene OXSR1
# 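Further: KINOMEscan kinase panel screen.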
compound,measurement,setting,value
COc1ccc(-c2nc3n(c2-c2ccncc2)CCC3)cc1 [SKF-104493],%Inh,[1]; 1 µM,0% and 12%
same,%Inh,[2]; 1 µM,14% and 8%
same,%Inh,[3]; 1 µM,7% and 25%
same,%Inh,[4],0%
same,%Inh,[5]; 1 µM,22% and 13%
same,%Inh,[6]; 1 µM,16% and 10%
same,%Inh,[7],0%
same,%Inh,[8]; 1 µM,42% and 13%
same,%Inh,[9],0%
same,%Inh,[10]; 1 µM,0% and 4%
same,%Inh,[11]; 1 µM,19% and 0%
same,%Inh,[12]; 1 µM,19% and 0%
same,%Inh,[13]; 1 µM,0% and 16%
same,%Inh,[14]; 1 µM,5% and 0%
same,%Inh,[15],0%
same,%Inh,[16]; 1 µM,0% and 23%
same,%Inh,[17]; 1 µM,0% and 6%
same,%Inh,[18],19%
same,%Inh,[19]; 1 µM,28% and 64%
same,%Inh,[20]; 1 µM,2% and 0%
COC(=O)c1c(-c2ccccc2)c2cc(Cl)ccc2c(=O)n1Cc1ccc(S(C)(=O)=O)cc1,%Inh,[1],5%
same,%Inh,[2],34%
same,%Inh,[3],0%
same,%Inh,[4],0%
same,%Inh,[5],0%
same,%Inh,[6],0%
same,%Inh,[7],13%
same,%Inh,[8],0%
same,%Inh,[9],0%
same,%Inh,[10],83%
same,%Inh,[11],4%
same,%Inh,[12],0%
same,%Inh,[13],0%
same,%Inh,[14],2%
same,%Inh,[15],0%
same,%Inh,[16],0%
same,%Inh,[17],0%
same,%Inh,[18],0%
same,%Inh,[19],0%
same,%Inh,[20],0%
COc1cc2ncnc(Nc3ccc(OCc4ccccc4Br)c(Cl)c3)c2cc1OC.Cl [GI261590],%Inh,[1],0%
same,%Inh,[2],10%
same,%Inh,[3],38%
same,%Inh,[4],0%
same,%Inh,[5],0%
same,%Inh,[6],0%
same,%Inh,[7],25%
same,%Inh,[8],0%
same,%Inh,[9],0%
same,%Inh,[10],0%
same,%Inh,[11],12%
same,%Inh,[12],0%
same,%Inh,[13],14%
same,%Inh,[14],0%
same,%Inh,[15],0%
same,%Inh,[16],0%
same,%Inh,[17],20%
same,%Inh,[18],22%
same,%Inh,[19],26%
same,%Inh,[20],0%
FC(F)(F)c1cc(Nc2nccc(-c3c(-c4ccc(Cl)cc4)nn4ncccc34)n2)ccc1Cl [GW829351],%Inh,[1],1%
same,%Inh,[2],0%
same,%Inh,[3],0%
same,%Inh,[4],0%
same,%Inh,[5],16%
same,%Inh,[6],0%
same,%Inh,[7],0%
same,%Inh,[8],0%
same,%Inh,[9],0%
same,%Inh,[10],0%
same,%Inh,[11],2%
same,%Inh,[12],0%
same,%Inh,[13],0%
same,%Inh,[14],0%
same,%Inh,[15],0%
same,%Inh,[16],0%
same,%Inh,[17],4%
same,%Inh,[18],0%
same,%Inh,[19],29%
same,%Inh,[20],0%
COC(=O)c1cccc(NC(=O)NCCNc2ccnc(Nc3ccc(F)cc3)n2)c1 [GSK1379883],%Inh,[1],6%
same,%Inh,[2],11%
same,%Inh,[3],31%
same,%Inh,[4],0%
same,%Inh,[5],0%
same,%Inh,[6],27%
same,%Inh,[7],8%
same,%Inh,[8],10%
same,%Inh,[9],0%
same,%Inh,[10],0%
same,%Inh,[11],0%
same,%Inh,[12],0%
same,%Inh,[13],17%
same,%Inh,[14],0%
same,%Inh,[15],0%
same,%Inh,[16],11%
same,%Inh,[17],9%
same,%Inh,[18],0%
same,%Inh,[19],0%
same,%Inh,[20],4%
CNc1nccc(-c2c(-c3ccc(F)cc3)ncn2CCCN2CCOCC2)n1 [SB-222516],%Inh,[1],0%
same,%Inh,[2],0%
same,%Inh,[3],0%
same,%Inh,[4],0%
same,%Inh,[5],0%
same,%Inh,[6],28%
same,%Inh,[7],0%
same,%Inh,[8],0%
same,%Inh,[9],0%
same,%Inh,[10],0%
same,%Inh,[11],17%
same,%Inh,[12],2%
same,%Inh,[13],100%
same,%Inh,[14],0%
same,%Inh,[15],0%
same,%Inh,[16],0%
same,%Inh,[17],47%
same,%Inh,[18],14%
same,%Inh,[19],0%
same,%Inh,[20],27%
FC(F)(F)c1ccc(-c2nn3ncccc3c2-c2ccnc(Nc3cccc(C(F)(F)F)c3)n2)cc1 [GW828205],%Inh,[1],1%
same,%Inh,[2],40%
same,%Inh,[3],0%
same,%Inh,[4],0%
same,%Inh,[5],19%
same,%Inh,[6],0%
same,%Inh,[7],0%
same,%Inh,[8],0%
same,%Inh,[9],0%
same,%Inh,[10],0%
same,%Inh,[11],15%
same,%Inh,[12],0%
same,%Inh,[13],0%
same,%Inh,[14],0%
same,%Inh,[15],0%
same,%Inh,[16],0%
same,%Inh,[17],0%
same,%Inh,[18],0%
same,%Inh,[19],10%
same,%Inh,[20],0%
CSc1ccc(NC2=C(c3ccccc3Cl)C(=O)NC2=O)cc1 [SB-342411],%Inh,[1],10%
same,%Inh,[2],4%
same,%Inh,[3],0%
same,%Inh,[4],0%
same,%Inh,[5],31%
same,%Inh,[6],0%
same,%Inh,[7],29%
same,%Inh,[8],0%
same,%Inh,[9],75%
same,%Inh,[10],8%
same,%Inh,[11],0%
same,%Inh,[12],0%
same,%Inh,[13],8%
same,%Inh,[14],0%
same,%Inh,[15],0%
same,%Inh,[16],15%
same,%Inh,[17],0%
same,%Inh,[18],0%
same,%Inh,[19],56%
same,%Inh,[20],2%
Cc1cc(N2CCC(NS(=O)(=O)c3ccc(F)cc3)CC2)nc(Nc2cccc(C#N)c2)n1.O=C(O)C(F)(F)F [GSK1653537],%Inh,[1],0%
same,%Inh,[2],0%
same,%Inh,[3],0%
same,%Inh,[4],0%
same,%Inh,[5],0%
same,%Inh,[6],0%
same,%Inh,[7],1%
same,%Inh,[8],0%
same,%Inh,[9],55%
same,%Inh,[10],0%
same,%Inh,[11],0%
same,%Inh,[12],0%
same,%Inh,[13],0%
same,%Inh,[14],0%
same,%Inh,[15],0%
same,%Inh,[16],0%
same,%Inh,[17],0%
same,%Inh,[18],18%
same,%Inh,[19],35%
same,%Inh,[20],6%
Oc1ccc2ncnc(Nc3ccc(OCc4ccccc4)cc3)c2c1 [GI262866],%Inh,[1],3%
same,%Inh,[2],0%
same,%Inh,[3],0%
same,%Inh,[4],0%
same,%Inh,[5],0%
same,%Inh,[6],0%
same,%Inh,[7],0%
same,%Inh,[8],0%
same,%Inh,[9],0%
same,%Inh,[10],0%
same,%Inh,[11],0%
same,%Inh,[12],0%
same,%Inh,[13],7%
same,%Inh,[14],0%
same,%Inh,[15],1%
same,%Inh,[16],10%
same,%Inh,[17],8%
same,%Inh,[18],7%
same,%Inh,[19],7%
same,%Inh,[20],0%
